# From the supplement of paper PMC10849652
# Targets with a hit are over-represented here; the source holds about 7,900 in all. About 0.6% of all pairs of compound and target were hits. Values without a mark were called inactive.
# What was measured:
# Assay in all cases: log2 fold change, soluble protein after heating vs DMSO (PISA); higher = thermal stabilisation; K562 cells, 10 uM, 30 min; active = over 0.2 and 3.5 SD of the protein, either way, in both replicates (recomputed)
# erlotinib = compound: C#Cc1cccc(Nc2ncnc3cc(OCCOC)c(OCCOC)cc23)c1 [erlotinib]
# Procedure, shortened: (§1)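 K562 cells at 2×10^6 cells/mL were exposed to 10 μM compound for 30 min, then aliquots were heated for 3 min across 48°C-58°C, pooled, and extracted in PBS containing 0.5% NP-40 at 4°C. The supernatant after 21,000xg for 90 min was taken as soluble protein and measured by TMTpro 16plex LC-MS/MS with channel sums equalised. Thermal stability is reported relative to control samples, with values from duplicates. Fold changes are given on a log2 scale.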
# [1] = compound: C/C(=N\NC(=O)C1=CC(=CC=C1)S(=O)(=O)N2CCOCC2)/C3=C(C=CC(=C3)Cl)O
# Procedure, shortened: as §1
# [2] = compound: C1=CC(=C(C=C1Cl)C2=NC3=NC=CN=C3C(=N2)NC4=CC=NC=C4)F
# Procedure, shortened: as §1
# [3] = compound: C1=CC(=CC=C1C2=NC3=C(N2)C=C(C=C3)C(=O)N)OC4=CC=C(C=C4)Cl
# Procedure, shortened: as §1
# [4] = compound: C1=CC2=C(C=CC(=C2)/C=C\3/C(=O)NC(=NCC4=CC=CS4)S3)N=C1
# Procedure, shortened: as §1
# [5] = compound: C1=CC2=NC=CN=C2C=C1/C=C/3\C(=O)NC(=O)S3
# Procedure, shortened: as §1
# [6] = compound: C1=CC=C(C=C1)C2=NC(=C(N2)C3=CC=NC=C3)C4=CC(=C(C=C4)Cl)O
# Procedure, shortened: as §1
# [7] = compound: C1=CC=C2C(=C1)C3=NNC4=CC=CC(=C43)C2=O
# Procedure, shortened: as §1
# [8] = compound: C1CCN(C1)C(=O)NC2=CC=CC(=C2)NC3=NC=C(C(=N3)NCCC4=CN=CN4)Br
# Procedure, shortened: as §1
# [9] = compound: C1CN(CCC1(CC2=CC=C(C=C2)Cl)N)C3=NC=NC4=C3C=CN4
# Procedure, shortened: as §1
# Sequence of UniProt P46108 (P46108 whole entry, looked up): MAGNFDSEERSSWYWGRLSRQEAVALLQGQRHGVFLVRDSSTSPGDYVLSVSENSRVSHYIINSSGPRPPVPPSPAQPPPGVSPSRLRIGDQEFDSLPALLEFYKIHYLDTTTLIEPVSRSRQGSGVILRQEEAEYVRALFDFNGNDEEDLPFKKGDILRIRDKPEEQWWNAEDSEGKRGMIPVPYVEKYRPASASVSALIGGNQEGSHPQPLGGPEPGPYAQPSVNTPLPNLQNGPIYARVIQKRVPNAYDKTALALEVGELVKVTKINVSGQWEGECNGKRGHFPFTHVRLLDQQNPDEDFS
# Sequence of UniProt Q7KZN9 (Q7KZN9 whole entry, looked up): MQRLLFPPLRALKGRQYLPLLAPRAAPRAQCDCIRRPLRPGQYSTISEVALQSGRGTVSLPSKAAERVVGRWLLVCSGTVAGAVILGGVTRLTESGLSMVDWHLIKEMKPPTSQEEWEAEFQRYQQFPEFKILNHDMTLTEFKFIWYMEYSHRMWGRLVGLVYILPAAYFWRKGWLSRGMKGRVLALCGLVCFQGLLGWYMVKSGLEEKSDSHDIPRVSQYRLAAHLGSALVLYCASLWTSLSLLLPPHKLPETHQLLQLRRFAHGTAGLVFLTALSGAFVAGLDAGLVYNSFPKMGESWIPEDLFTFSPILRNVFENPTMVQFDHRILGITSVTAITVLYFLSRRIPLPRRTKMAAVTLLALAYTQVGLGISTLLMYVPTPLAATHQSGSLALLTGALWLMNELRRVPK
# Sequence of UniProt Q8NHZ8 (Q8NHZ8 whole entry, looked up): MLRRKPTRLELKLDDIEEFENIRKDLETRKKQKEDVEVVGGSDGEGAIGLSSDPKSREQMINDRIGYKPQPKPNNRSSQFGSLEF
# Sequence of UniProt Q10570 (Q10570 whole entry, looked up): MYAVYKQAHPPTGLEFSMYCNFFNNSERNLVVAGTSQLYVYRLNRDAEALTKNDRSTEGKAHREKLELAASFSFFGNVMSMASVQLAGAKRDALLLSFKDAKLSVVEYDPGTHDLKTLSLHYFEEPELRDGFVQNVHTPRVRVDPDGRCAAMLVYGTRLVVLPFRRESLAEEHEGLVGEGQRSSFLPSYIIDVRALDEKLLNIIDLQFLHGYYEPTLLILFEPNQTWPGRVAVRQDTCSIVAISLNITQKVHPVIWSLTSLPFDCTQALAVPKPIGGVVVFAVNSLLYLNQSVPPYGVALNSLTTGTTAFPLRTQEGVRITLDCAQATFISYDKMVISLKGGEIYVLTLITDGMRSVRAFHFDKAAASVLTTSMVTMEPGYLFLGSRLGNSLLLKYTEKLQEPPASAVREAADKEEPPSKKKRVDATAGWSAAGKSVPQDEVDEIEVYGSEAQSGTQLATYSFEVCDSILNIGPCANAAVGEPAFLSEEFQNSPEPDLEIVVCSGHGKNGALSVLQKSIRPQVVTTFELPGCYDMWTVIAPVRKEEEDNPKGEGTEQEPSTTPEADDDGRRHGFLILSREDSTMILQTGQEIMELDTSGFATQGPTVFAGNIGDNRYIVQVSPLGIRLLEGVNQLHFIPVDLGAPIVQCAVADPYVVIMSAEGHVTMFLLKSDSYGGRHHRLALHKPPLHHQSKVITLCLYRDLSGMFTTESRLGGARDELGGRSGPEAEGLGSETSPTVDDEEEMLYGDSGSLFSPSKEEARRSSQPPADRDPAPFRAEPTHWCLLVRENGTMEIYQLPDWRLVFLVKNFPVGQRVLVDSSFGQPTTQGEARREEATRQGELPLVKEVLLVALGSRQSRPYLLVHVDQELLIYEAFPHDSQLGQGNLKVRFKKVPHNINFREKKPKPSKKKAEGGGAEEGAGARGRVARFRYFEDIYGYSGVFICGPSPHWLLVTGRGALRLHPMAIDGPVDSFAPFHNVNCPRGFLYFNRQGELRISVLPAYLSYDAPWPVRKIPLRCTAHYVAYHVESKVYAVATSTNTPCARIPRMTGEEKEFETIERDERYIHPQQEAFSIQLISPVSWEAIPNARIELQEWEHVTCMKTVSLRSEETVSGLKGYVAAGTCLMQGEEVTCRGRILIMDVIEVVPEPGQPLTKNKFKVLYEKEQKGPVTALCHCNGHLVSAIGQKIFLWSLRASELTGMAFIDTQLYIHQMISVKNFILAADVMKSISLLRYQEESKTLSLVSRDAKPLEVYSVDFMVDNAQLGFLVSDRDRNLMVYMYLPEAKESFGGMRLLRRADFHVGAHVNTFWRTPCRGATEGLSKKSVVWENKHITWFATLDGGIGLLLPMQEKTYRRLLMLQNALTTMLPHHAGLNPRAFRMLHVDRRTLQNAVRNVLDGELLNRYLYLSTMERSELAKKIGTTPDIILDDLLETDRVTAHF
# Sequence of UniProt P23786 (P23786 whole entry, looked up): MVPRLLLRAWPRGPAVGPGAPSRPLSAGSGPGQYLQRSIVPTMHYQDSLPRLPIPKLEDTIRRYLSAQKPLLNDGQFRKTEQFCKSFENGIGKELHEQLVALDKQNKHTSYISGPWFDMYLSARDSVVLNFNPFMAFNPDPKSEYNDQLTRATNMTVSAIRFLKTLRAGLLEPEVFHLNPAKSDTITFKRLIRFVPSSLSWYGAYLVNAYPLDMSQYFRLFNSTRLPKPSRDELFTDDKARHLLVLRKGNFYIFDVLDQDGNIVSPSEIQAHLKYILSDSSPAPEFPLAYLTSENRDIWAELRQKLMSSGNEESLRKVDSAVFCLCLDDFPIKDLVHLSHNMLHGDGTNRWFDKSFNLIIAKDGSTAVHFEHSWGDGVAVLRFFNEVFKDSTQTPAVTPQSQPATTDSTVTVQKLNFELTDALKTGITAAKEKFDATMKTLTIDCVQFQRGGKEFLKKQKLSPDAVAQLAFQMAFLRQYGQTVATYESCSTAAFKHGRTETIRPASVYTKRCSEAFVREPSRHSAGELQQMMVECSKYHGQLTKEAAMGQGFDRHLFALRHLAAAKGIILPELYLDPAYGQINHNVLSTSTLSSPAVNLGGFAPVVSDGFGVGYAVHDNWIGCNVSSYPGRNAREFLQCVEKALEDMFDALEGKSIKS
# Sequence of UniProt P42575 (P42575 whole entry, looked up): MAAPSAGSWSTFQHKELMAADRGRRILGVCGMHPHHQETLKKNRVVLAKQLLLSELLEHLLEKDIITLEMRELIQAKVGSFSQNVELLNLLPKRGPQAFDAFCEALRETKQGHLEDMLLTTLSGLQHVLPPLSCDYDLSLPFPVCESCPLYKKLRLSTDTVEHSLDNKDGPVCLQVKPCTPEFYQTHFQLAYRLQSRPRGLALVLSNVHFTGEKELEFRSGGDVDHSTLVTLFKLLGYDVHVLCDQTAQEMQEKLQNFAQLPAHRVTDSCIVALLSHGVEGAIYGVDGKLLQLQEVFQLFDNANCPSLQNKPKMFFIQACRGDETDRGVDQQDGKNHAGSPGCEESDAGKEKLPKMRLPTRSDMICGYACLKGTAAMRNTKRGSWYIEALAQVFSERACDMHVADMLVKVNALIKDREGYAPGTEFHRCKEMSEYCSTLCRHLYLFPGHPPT
# Sequence of UniProt Q00536 (Q00536 whole entry, looked up): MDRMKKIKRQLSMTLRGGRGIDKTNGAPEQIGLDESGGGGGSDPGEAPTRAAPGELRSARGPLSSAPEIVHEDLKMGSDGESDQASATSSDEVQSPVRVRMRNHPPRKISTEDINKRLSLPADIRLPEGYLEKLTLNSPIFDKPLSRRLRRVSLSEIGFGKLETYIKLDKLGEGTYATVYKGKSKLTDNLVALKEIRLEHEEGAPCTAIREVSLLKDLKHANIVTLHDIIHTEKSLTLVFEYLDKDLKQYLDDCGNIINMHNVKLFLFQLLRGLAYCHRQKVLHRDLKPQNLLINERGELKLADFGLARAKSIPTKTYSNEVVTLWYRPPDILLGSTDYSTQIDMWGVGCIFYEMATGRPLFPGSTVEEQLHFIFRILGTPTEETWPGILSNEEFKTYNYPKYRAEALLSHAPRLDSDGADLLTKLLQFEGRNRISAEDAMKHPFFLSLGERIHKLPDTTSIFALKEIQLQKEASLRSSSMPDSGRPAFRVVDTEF
# Sequence of UniProt Q13057 (Q13057 whole entry, looked up): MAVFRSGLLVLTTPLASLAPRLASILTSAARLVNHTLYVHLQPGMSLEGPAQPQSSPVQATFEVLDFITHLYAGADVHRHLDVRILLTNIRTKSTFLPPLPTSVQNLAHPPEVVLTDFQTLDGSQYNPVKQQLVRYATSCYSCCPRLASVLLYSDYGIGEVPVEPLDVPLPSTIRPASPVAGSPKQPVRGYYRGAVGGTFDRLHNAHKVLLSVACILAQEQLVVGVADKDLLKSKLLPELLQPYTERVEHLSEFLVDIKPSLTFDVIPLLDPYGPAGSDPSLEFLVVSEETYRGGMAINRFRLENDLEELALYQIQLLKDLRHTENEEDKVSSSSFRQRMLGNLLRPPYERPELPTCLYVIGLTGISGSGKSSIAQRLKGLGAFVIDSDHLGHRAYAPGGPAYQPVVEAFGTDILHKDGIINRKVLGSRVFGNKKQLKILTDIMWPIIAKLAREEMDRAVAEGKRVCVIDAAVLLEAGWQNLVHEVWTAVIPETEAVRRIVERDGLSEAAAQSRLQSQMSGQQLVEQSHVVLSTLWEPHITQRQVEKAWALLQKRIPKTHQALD
# Sequence of UniProt Q8N684 (Q8N684 whole entry, looked up): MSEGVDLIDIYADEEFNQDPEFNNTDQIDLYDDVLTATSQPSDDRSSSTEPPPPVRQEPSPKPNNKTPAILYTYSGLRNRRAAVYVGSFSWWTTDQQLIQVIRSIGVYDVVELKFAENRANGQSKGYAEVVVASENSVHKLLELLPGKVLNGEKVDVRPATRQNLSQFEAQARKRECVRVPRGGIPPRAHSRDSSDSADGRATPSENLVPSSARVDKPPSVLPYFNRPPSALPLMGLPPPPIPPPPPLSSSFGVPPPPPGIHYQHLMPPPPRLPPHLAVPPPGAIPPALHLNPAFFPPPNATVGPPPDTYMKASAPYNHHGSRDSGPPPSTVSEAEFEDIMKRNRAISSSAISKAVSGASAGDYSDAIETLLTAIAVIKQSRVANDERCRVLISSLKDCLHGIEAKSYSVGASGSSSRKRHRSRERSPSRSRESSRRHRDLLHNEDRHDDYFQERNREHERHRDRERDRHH
Target,log2 fold change (erlotinib),log2 fold change [1],log2 fold change [2],log2 fold change [3],log2 fold change [4],log2 fold change [5],log2 fold change [6],log2 fold change [7],log2 fold change [8],log2 fold change [9]
CHP1 (UniProt Q99653),-0.022,0.024,0.097,0.012,-0.056,0.008,0.287 (active),0.006,-0.07,0.091
COQ9 (UniProt O75208),0.035,0.082,0.006,0.016,0.034,0.056,0.012,0.008,-0.018,-0.001
CDK16 isoform 2 (UniProt Q00536),-0.072,-0.025,-0.023,-0.07,0.043,-0.016,-0.024,0.121,0.139,-0.029
COX15 (UniProt Q7KZN9),-0.01,-0.008,0.067,-0.008,0.03,0.145,-0.009,-0.019,0.01,0.057
CLUH (UniProt O75153),0.08,0,0.318,-0.042,0.137,0.324 (active),0.03,0.058,-0.043,-0.027
CHCHD2 (UniProt Q9Y6H1),-0.083,0.107,0.092,0.049,0.028,0.032,-0.028,0.098,0.003,-0.001
CRLF3 (UniProt Q8IUI8),0.09,-0.034,0.036,-0.015,0.076,0.019,-0.018,-0.028,0.027,-0.04
COX20 isoform 2 (UniProt Q5RI15),0.037,0.013,0.072,0.008,0.057,0.016,-0.092,-0.061,0,0.03
CDC26 (UniProt Q8NHZ8),-0.096,0.16,-0.046,0.034,-0.542 (active),0.025,0.355,0.037,-0.137,-0.022
COASY isoform 2 (UniProt Q13057),-0.022,0.1,0.042,-0.067,0.032,0.01,0.076,0.043,-0.011,0.092
CCNB1 (UniProt P14635),0.012,0.013,0.03,0.044,0.013,0.006,-0.016,0.002,-0.011,-0.018
CRK (UniProt P46108),-0.022,0.035,-0.002,-0.012,-0.011,0.03,-0.076,0.049,0.016,0.001
CPSF1 (UniProt Q10570),-0.004,-0.057,-0.108,0.039,-0.012,0.02,-0.062,-0.045,0.041,-0.037
CBX5 (UniProt P45973),-0.018,0.08,0,0.043,0.111,0.025,0.003,-0.028,-0.002,-0.015
CPSF3 (UniProt Q9UKF6),0.006,0.104,0.028,0,-0.003,0.048,0,-0.022,-0.005,-0.011
CDAN1 (UniProt Q8IWY9),-0.031,0.048,-0.171,-0.011,0.039,0.066,0.019,-0.057,0.109,0.03

Target,log2 fold change (erlotinib),log2 fold change [1],log2 fold change [2],log2 fold change [3],log2 fold change [4],log2 fold change [5],log2 fold change [6],log2 fold change [7],log2 fold change [8],log2 fold change [9]
CCZ1 (UniProt P86791),0.027,0.046,-0.003,0.064,0.034,-0.017,0.031,0.011,0.016,0.011
CDK13 (UniProt Q14004),-0.064,0.039,-0.147,0.028,-0.126,-0.014,-0.012,-0.212,-0.006,-0.129
CSK (UniProt P41240),0.023,0.031,-0.038,0.005,0.056,-0.022,0.024,-0.02,-0.034,-0.05
CPSF7 isoform 3 (UniProt Q8N684),-0.035,0.054,-0.015,0.041,-0.001,0.005,0.01,-0.005,-0.035,-0.016
CLCN7 (UniProt P51798),0.079,0.047,0.075,-0.008,0.023,0.063,0.076,-0.05,0.016,0.001
CSNK2B (UniProt P67870),-0.021,-0.024,-0.017,-0.007,0.123,0.324 (active),0.031,0.084,-0.031,-0.023
CDK6 (UniProt Q00534),-0.035,0,-0.053,0.02,0.027,0.018,-0.031,0.04,0.017,-0.034
CPT2 (UniProt P23786),-0.096,-0.087,0.068,0.636,0.07,0.076,0.163,0.066,0.004,0.23
CASP2 (UniProt P42575),0.069,-0.007,0.056,-0.011,0.054,-0.025,-0.011,0.028,0.004,-0.053
CLPP (UniProt Q16740),-0.025,0.013,-0.069,0.037,0.042,0.003,0.023,0.035,-0.028,0.022
CLPTM1L (UniProt Q96KA5),0.011,0.04,-0.029,0.063,0.032,0.018,-0.002,-0.037,-0.022,0.017
CDK12 (UniProt Q9NYV4),-0.049,0.001,-0.44,0.076,-0.06,-0.053,-0.066,-0.23,-0.077,-0.187
CDK5RAP3 isoform 4 (UniProt Q96JB5),0.089,0.027,0.042,-0.017,0.01,0.023,0.033,0.041,-0.003,-0.068
CHST10 (UniProt O43529),0.013,-0.168,-0.144,-0.058,-0.111,0.03,0.067,0.101,0.008,0.06
C16orf58 (UniProt Q96GQ5),0.033,0.01,0.051,0.023,0.061,0.042,-0.001,-0.021,0.006,0.036
CD151 (UniProt P48509),-0.035,0.029,0.045,0.103,-0.021,0.069,0.021,-0.125,-0.021,0.113
